# Source: the supplement of paper PMC10849652
# About 7,900 targets were measured; listed, in parts, are those with a hit and a random draw of the rest. About 0.6% of all pairs of compound and target were hits. A number with no mark means an inactive call.
# Tests used:
# Experiment in all cases: log2 fold change, soluble protein after heating vs DMSO (PISA); higher = thermal stabilisation; K562 cells, 10 uM, 30 min; active = over 0.2 and 3.5 SD of the protein, either way, in both replicates (recomputed)
# [1] = compound: NC(=O)Nc1cc(-c2cccc(F)c2)sc1C(=O)N[C@H]1CCCNC1
# Outline: (§1)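 For each measurement, 10 μM compound was applied for 30 min to K562 cells at 2×10^6 cells/mL. Aliquots were heated for 3 min across 48°C-58°C, pooled, and extracted in PBS with 0.5% NP-40 at 4°C; the supernatant after 21,000xg for 90 min was soluble protein. This was quantified by TMTpro 16plex LC-MS/MS with channel sums equalised, and thermal stability was reported relative to control samples from duplicates, on a log2 fold-change scale.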
# [2] = compound: NC(=O)c1cnc(N[C@@H]2CCCC[C@@H]2N)nc1Nc1cccc(-n2nccn2)c1
# Outline: as §1
# [3] = compound: NC1(c2ccc(-c3nc4ccn5c(=O)[nH]nc5c4cc3-c3ccccc3)cc2)CCC1
# Outline: as §1
# [4] = compound: NCC(=O)Nc1ccc(-n2nc(C(F)(F)F)cc2-c2ccc3c(ccc4ccccc43)c2)cc1
# Outline: as §1
# entinostat = compound: Nc1ccccc1NC(=O)c1ccc(CNC(=O)OCc2cccnc2)cc1 [entinostat]
# Outline: as §1
# vorinostat = compound: O=C(CCCCCCC(=O)Nc1ccccc1)NO [vorinostat]
# Outline: as §1
# citarinostat = compound: O=C(CCCCCCNC(=O)c1cnc(N(c2ccccc2)c2ccccc2Cl)nc1)NO [citarinostat]
# Outline: as §1
# silmitasertib = compound: O=C(O)c1ccc2c(c1)nc(Nc1cccc(Cl)c1)c1ccncc12 [silmitasertib]
# Outline: as §1
# [5] = compound: O=C1NC(=O)C(c2cnc3ccccn23)=C1c1cn2c3c(cc(F)cc13)CN(C(=O)N1CCCCC1)CC2
# Outline: as §1
# [6] = compound: c1cc(OCCN2CCCCC2)cc(-c2n[nH]c3ccc(-c4nnc[nH]4)cc23)c1
# Outline: as §1
# entospletinib = compound: c1cn2cc(-c3ccc4cn[nH]c4c3)nc(Nc3ccc(N4CCOCC4)cc3)c2n1 [entospletinib]
# Outline: as §1
# Sequence of UniProt Q13586 (Q13586 whole entry, looked up): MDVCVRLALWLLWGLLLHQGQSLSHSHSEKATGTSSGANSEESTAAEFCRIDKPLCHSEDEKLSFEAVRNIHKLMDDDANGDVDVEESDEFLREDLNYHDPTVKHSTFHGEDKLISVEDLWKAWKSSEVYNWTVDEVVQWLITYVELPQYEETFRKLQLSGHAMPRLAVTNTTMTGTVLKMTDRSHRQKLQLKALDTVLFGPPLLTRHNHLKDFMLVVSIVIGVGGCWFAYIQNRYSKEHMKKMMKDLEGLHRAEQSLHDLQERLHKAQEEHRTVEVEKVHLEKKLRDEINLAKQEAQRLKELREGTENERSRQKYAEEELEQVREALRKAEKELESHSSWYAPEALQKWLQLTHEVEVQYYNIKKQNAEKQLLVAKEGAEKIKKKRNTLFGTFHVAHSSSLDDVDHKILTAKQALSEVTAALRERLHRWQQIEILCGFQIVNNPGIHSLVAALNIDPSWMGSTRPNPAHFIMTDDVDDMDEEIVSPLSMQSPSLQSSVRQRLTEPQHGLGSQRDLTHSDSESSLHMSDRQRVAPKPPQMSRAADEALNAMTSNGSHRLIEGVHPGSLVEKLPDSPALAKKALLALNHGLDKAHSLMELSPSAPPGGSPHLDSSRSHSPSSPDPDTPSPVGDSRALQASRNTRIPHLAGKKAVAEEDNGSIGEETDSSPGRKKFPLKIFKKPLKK
# Sequence of UniProt Q9UKI8 (Q9UKI8 whole entry, looked up): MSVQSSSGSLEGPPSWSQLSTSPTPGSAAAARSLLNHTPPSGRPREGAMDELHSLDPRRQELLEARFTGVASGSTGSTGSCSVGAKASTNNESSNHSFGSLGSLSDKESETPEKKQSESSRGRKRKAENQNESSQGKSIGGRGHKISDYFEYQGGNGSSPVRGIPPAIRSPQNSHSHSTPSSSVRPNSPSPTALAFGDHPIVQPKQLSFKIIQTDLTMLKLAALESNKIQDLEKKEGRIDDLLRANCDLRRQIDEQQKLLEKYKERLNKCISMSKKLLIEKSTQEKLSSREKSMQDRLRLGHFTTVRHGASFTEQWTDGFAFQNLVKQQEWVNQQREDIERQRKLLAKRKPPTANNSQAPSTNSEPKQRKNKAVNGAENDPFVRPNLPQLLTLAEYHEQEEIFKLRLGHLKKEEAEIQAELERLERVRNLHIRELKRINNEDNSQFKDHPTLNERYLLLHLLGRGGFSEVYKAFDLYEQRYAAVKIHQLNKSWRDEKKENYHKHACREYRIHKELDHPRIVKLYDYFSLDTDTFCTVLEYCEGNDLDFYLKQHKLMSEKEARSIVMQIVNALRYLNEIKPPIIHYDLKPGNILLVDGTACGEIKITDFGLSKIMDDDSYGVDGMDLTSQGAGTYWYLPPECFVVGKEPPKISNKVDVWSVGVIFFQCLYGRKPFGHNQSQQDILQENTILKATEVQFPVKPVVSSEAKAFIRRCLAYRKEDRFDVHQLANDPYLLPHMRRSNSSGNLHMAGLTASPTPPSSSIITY
# Sequence of UniProt O95772 (O95772 whole entry, looked up): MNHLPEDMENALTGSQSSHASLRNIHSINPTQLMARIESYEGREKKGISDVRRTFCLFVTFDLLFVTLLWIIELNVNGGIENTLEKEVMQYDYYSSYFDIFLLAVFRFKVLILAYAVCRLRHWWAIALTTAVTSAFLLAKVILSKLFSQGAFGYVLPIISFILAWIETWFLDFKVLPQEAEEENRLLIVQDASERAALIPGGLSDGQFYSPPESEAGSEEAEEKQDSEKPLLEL
# Sequence of UniProt Q16629 (Q16629 whole entry, looked up): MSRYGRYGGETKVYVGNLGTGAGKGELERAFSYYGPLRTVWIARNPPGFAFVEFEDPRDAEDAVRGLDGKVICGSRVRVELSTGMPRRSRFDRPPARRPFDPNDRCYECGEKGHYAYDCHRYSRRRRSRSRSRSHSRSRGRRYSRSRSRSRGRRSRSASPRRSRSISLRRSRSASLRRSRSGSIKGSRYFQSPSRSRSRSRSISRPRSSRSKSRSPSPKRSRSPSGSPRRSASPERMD
# Sequence of UniProt Q9UQ35 (Q9UQ35 whole entry, looked up): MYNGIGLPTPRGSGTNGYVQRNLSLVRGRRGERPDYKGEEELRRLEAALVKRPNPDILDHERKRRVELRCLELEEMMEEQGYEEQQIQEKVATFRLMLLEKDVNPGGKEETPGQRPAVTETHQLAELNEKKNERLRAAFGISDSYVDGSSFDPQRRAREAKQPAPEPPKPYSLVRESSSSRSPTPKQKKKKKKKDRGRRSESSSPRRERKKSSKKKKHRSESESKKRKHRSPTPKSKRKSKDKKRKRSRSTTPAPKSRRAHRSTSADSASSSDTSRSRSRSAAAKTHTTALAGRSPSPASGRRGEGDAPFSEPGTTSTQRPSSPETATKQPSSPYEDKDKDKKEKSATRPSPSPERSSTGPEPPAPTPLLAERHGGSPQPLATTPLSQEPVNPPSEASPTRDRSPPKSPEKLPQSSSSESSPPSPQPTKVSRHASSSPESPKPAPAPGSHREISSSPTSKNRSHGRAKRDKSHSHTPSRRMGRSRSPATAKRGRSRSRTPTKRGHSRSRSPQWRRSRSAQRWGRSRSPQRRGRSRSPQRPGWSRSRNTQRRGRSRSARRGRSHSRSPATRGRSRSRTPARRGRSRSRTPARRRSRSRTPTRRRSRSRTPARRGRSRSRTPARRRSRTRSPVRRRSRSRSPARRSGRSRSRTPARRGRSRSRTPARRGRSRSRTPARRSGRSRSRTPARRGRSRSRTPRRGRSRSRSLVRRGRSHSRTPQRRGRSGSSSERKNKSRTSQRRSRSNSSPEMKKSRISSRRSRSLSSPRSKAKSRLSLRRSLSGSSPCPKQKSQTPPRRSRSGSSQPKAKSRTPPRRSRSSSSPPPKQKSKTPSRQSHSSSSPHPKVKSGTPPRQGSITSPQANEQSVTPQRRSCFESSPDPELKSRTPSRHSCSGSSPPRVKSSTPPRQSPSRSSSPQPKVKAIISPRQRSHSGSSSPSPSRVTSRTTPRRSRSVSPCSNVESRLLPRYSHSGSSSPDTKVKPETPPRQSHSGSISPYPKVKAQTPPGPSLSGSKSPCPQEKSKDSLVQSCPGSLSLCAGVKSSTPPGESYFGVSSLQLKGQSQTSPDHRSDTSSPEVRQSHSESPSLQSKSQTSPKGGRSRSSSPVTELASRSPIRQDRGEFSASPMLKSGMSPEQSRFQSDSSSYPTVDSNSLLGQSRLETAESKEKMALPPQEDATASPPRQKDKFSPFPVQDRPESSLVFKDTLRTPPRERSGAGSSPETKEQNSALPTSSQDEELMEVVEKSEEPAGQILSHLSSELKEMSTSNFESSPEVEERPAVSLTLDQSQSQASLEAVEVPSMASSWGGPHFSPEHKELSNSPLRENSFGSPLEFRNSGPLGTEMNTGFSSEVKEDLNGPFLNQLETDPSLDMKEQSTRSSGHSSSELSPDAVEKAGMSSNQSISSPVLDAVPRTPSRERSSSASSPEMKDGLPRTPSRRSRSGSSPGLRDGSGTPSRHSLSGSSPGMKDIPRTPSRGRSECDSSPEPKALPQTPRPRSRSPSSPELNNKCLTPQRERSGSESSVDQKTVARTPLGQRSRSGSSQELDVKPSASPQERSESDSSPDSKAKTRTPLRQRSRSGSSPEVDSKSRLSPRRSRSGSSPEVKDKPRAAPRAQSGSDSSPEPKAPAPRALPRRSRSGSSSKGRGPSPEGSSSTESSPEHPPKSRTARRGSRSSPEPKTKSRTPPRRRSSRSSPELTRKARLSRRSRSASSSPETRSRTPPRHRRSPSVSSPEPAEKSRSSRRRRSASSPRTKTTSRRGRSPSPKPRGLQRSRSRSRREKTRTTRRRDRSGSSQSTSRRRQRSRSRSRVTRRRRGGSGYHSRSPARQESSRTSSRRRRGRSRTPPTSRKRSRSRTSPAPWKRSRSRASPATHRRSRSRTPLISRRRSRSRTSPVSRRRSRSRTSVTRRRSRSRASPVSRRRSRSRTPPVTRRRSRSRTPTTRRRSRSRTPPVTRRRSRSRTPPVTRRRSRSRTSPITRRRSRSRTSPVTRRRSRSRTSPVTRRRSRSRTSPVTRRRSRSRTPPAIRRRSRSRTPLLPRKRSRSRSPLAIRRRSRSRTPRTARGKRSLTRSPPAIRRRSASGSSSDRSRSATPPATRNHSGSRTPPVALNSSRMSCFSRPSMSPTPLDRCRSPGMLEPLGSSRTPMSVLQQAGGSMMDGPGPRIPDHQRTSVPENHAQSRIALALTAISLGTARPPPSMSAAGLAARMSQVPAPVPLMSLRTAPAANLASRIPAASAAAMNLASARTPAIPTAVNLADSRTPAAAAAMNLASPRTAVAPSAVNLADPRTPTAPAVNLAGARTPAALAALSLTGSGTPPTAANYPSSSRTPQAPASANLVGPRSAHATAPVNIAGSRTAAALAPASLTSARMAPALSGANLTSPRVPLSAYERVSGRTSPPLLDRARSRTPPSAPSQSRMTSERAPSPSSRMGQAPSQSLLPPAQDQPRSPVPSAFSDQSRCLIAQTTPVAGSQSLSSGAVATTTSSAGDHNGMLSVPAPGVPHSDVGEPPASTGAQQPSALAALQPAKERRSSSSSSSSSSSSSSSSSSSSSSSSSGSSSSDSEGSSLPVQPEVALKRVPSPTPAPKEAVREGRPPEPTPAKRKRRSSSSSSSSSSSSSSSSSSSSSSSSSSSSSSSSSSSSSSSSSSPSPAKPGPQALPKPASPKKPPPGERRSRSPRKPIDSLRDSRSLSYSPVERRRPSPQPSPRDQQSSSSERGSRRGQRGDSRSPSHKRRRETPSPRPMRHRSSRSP
# Sequence of UniProt Q96CW6 (Q96CW6 whole entry, looked up): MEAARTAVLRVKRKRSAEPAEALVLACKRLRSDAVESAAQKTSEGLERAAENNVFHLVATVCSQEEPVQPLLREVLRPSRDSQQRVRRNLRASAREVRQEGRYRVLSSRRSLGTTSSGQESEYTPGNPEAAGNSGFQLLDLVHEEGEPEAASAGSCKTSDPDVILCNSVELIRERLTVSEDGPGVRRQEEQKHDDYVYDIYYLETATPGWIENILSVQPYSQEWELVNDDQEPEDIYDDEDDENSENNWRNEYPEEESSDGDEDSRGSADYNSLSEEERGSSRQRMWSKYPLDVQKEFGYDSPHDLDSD
# Sequence of UniProt Q8N5G0 (Q8N5G0 whole entry, looked up): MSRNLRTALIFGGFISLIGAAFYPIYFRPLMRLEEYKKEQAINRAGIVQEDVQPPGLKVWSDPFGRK
Target,log2 fold change [1],log2 fold change [2],log2 fold change [3],log2 fold change [4],log2 fold change (entinostat),log2 fold change (vorinostat),log2 fold change (citarinostat),log2 fold change (silmitasertib),log2 fold change [5],log2 fold change [6],log2 fold change (entospletinib)
SRSF7 (UniProt Q16629),0,0.13,0.525,0.027,-0.079,0,-0.132,-0.144,0.357,-0.33,0.197
STXBP2 isoform 3 (UniProt Q15833),-0.084,-0.066,-0.12,-0.051,0.035,0.105,0.046,0.112,0.141,0.036,0.099
TBC1D23 (UniProt Q9NUY8),0.015,-0.135,-0.33 (active),-0.009,0.06,0.115,0.045,0.02,-0.073,-0.047,-0.045
SLC38A9 (UniProt Q8NBW4),-0.129,0.009,-0.113,-0.025,0.034,0.007,0.004,0.035,-0.044,-0.043,0.019
TBRG4 (UniProt Q969Z0),-0.103,-0.172,-0.58,-0.255,0.214,0.201,0.128,0.074,-0.191,-0.086,-0.027
ST3GAL2 (UniProt Q16842),-0.066,0.101,-0.04,0.008,-0.028,-0.013,0.008,-0.003,-0.016,-0.05,0.167
SMCHD1 (UniProt A6NHR9),-0.085,-0.352,0.159,-0.423,0.08,0.19,0.085,0.095,0.206,-0.176,0.049
SNX12 isoform 1 (UniProt Q9UMY4),-0.022,-0.225 (active),-0.22 (active),0.019,0.046,0.035,0.102,0.06,-0.081,-0.066,-0.005
SRRM2 (UniProt Q9UQ35),-0.004,-0.055,0.005,-0.036,0.025,0.226,0.071,-0.141,-0.225,-0.25,-0.048
SMIM20 isoform 2 (UniProt Q8N5G0),-0.056,-0.032,0,0.002,0.031,0.057,-0.004,-0.01,-0.154,-0.049,0.008
TGFBI (UniProt Q15582),-0.037,-0.136,-0.116,-0.116,0.056,0.309,-0.056,0.114,-0.01,0.202,0.063
TIMM10B (UniProt Q9Y5J6),0.021,0.257,-0.111,-0.007,0.016,-0.202,0.074,0.034,-0.04,0.022,0.045
SPG11 (UniProt Q96JI7),-0.395,-0.138,0.145,-0.293,-0.25,-0.638,-0.233,0.01,0.041,-0.219,0.185
SLC7A6OS (UniProt Q96CW6),-0.023,-0.085,-0.079,0.042,-0.043,0.056,0.098,0.06,-0.036,-0.037,0.052
STK25 (UniProt O00506),-0.029,-0.06,-0.136,-0.08,-0.016,0.042,-0.026,0.078,-0.064,-0.034,-0.104
TIPRL (UniProt O75663),-0.057,-0.114,-0.209 (active),-0.068,0.033,0.095,0.069,-0.032,-0.06,-0.012,0.018
SMAD9 (UniProt O15198),-0.114,0.001,-0.069,0.05,-0.076,0.006,-0.017,-0.055,-0.111,-0.029,-0.026
SYF2 (UniProt O95926),0.099,0.089,-0.032,0.101,-0.022,-0.11,-0.069,0.016,0.14,-0.153,0.143
TIMM13 (UniProt Q9Y5L4),0.114,0.031,-0.027,0.012,0.01,0.031,0.117,-0.016,0.152,0.107,-0.086
SOAT1 (UniProt P35610),-0.073,-0.049,-0.171,-0.045,0.029,-0.063,0.112,0.084,-0.098,-0.185,0.079
STAT5A (UniProt P42229),-0.115,-0.112,-0.112,-0.115,0.112,0.061,0.194,0.037,-0.029,0.061,-0.087
SPAG9 (UniProt O60271),-0.042,-0.13,-0.123,-0.055,0.034,0.023,0.01,0.038,-0.014,-0.024,0.024
SRSF10 (UniProt O75494),0.059,-0.096,0.444,0.063,-0.047,0.048,-0.153,0.103,0.304,-0.152,0.235
STAT6 (UniProt P42226),-0.07,-0.065,-0.041,-0.268,0.044,0.108,0.061,0.041,-0.047,0.03,-0.052
SYMPK (UniProt Q92797),-0.018,0.012,-0.287,-0.08,0.025,0.11,0.051,0.167,0.033,-0.037,-0.015
SLC9A6 isoform 2 (UniProt Q92581),-0.021,0.016,-0.091,-0.02,-0.017,-0.078,0.025,0.027,-0.021,-0.073,-0.004
SREK1 isoform 2 (UniProt Q8WXA9),0.194,-0.068,0.03,-0.208,0.012,0.05,0.129,-0.148,0.059,-0.213,-0.026

Target,log2 fold change [1],log2 fold change [2],log2 fold change [3],log2 fold change [4],log2 fold change (entinostat),log2 fold change (vorinostat),log2 fold change (citarinostat),log2 fold change (silmitasertib),log2 fold change [5],log2 fold change [6],log2 fold change (entospletinib)
TFRC (UniProt P02786),-0.021,-0.031,-0.823 (active),-0.001,-0.008,-0.02,0.062,0.006,-0.023,-0.071,0.022
SUGP1 (UniProt Q8IWZ8),0,-0.05,-0.073,-0.071,0.054,0.077,0.074,0.101,-0.065,0.045,-0.04
ST6GAL1 (UniProt P15907),-0.101,0.089,-0.079,-0.004,-0.106,-0.045,0.025,0.024,0.017,-0.064,0.098
STIM1 (UniProt Q13586),-0.032,-0.074,-0.075,-0.117,0.011,0.022,-0.013,0.007,-0.054,-0.04,0.003
TLK1 (UniProt Q9UKI8),-0.062,-0.074,-0.063,-0.034,0.042,0.027,0.049,-0.002,0.002,-0.074,0.001
SRXN1 (UniProt Q9BYN0),-0.013,-0.364,-0.024,-0.021,-0.053,-0.24,-0.039,-0.059,-0.111,0.09,-0.079
SLC27A2 (UniProt O14975),-0.068,-0.091,0.007,-0.047,-0.023,-0.053,0.059,0.083,0.247,-0.035,0.063
SPPL2B (UniProt Q8TCT7),0.06,0.009,-0.031,-0.016,-0.052,-0.013,0.05,-0.037,0.029,-0.025,-0.056
SUN1 isoform 9 (UniProt O94901),-0.035,-0.073,-0.028,0.102,0.18,0.06,-0.115,-0.009,-0.226,0.075,-0.064
STEAP3 isoform 2 (UniProt Q658P3),-0.13,0.076,-0.042,-0.006,0.008,0.086,0.013,0,-0.028,-0.082,-0.038
SQSTM1 (UniProt Q13501),-0.036,-0.12,-0.068,-0.079,0.051,0.007,0.081,0.056,0.019,-0.094,0.02
TARBP1 (UniProt Q13395),-0.033,0.048,-0.027,0.014,-0.044,0.003,0.079,0.034,0.053,0,0.043
THYN1 (UniProt Q9P016),0,-0.011,-0.048,-0.103,-0.004,0.011,0.008,-0.011,-0.022,-0.034,0.011
SLC27A4 (UniProt Q6P1M0),-0.086,-0.043,-0.034,0.016,-0.024,0,0.043,0.022,-0.073,-0.1,-0.027
STRN (UniProt O43815),-0.055,0.019,-0.037,0.019,-0.008,0.024,0.028,0,-0.051,-0.031,0.03
SLIRP (UniProt Q9GZT3),-0.121,-0.106,-0.041,-0.062,0.127,-0.055,0.023,-0.016,-0.129,-0.129,0.134
TBC1D24 (UniProt Q9ULP9),0.047,-0.038,-0.091,-0.002,0.029,0.291,0.016,-0.135,-0.082,-0.096,0.004
THADA (UniProt Q6YHU6),0.004,-0.085,-0.147,-0.082,0.014,-0.001,0.121,-0.061,-0.025,-0.013,0.004
STARD3NL (UniProt O95772),0.018,-0.104,-0.413 (active),-0.031,0.093,0.037,0.004,0.044,-0.013,0.035,-0.088
SSR3 isoform 2 (UniProt Q9UNL2),-0.056,0.18,-0.056,0.369 (active),-0.04,0,0.068,0,-0.028,-0.114,-0.012
SRSF3 (UniProt P84103),-0.05,0.148,0.396,0.064,-0.126,-0.026,-0.105,-0.033,0.194,-0.141,0.153
SNW1 (UniProt Q13573),0.034,0.019,0.017,0.02,-0.056,-0.044,-0.019,0.062,0.05,-0.05,0.087
SMARCAD1 isoform 2 (UniProt Q9H4L7),-0.109,-0.043,-0.187,-0.072,0.057,0.045,0.037,0.03,-0.187,0.088,-0.008
TCOF1 isoform 4 (UniProt Q13428),0.131,-0.065,-0.014,-0.013,-0.015,-0.026,-0.002,0.002,0.045,-0.112,0.001
TGFBR1 isoform 2 (UniProt P36897),0.029,0.072,-0.041,0.002,0.093,-0.083,0.017,0.073,-0.052,-0.054,-0.018
TBCD (UniProt Q9BTW9),0.003,-0.057,-0.146,-0.03,0.03,-0.013,0.028,0.039,-0.001,-0.063,-0.03
TJP2 isoform 7 (UniProt Q9UDY2),-0.129,-0.007,-0.171,-0.051,0.014,0.161,0.039,-0.061,0.025,-0.167,0.037
